aSyn UTR act – Activators via SNCA 5'UTR binding, MLPCN; 7.1% of 300,000 active; activity score, % (tested at 7.5 µM), hits read low; AID 1814, 2009; alpha-synuclein 5'UTR reporter, activators screen; in the data active = activity score below about -60%
Numbers without * were called inactive. These entries were drawn from the full list.

SMILES | aSyn UTR act
Cc1sc2c(c1C)C(=O)NC(c1cccc(O)c1)N2 (stereo not drawn) | -233.3*
CC(=O)c1ccc(NC(=O)/C(Cl)=C/c2ccccc2)cc1 | -174.7*
CCCC(=O)N(C)c1nnc(-c2ccc(OC)cc2)s1 | -128.5*
CCC(C)[C@H](NC(=O)[C@@H]1Cc2ccccc2CN1)C(=O)Nc1ccc2c(c1)OCO2 (stereo partly drawn) | -100.9*
Cc1csc(NC(=O)CSc2ccccc2F)n1 | -87.5*
CN(C)/C=C/C(=O)/C=C/c1ccc(Cl)cc1Cl | -150.4*
O=C(N/N=C\c1cc(Cl)ccc1O)c1ccc(S(=O)(=O)N2CCCCC2)cc1 | 112.5
O=C(Nc1ccc(F)cc1)/C(Cl)=C/c1ccccc1 | -258.0*
CC(=O)c1cccc(Nc2c3c(nc4ccccc24)CCC3)c1 | 75.5
C/C(=N\NC(=O)c1cc(-c2cccs2)nc2ccccc12)c1ccccn1 | 79.3
O=C(CSc1nnc2ccccn12)N1CCc2ccccc2C1 | -94.5*
N#Cc1ccc(-c2cccs2)nc1SCc1cccnc1 | 90.3
CCC(=O)N(CC)c1nc(-c2ccc(OC)cc2)cs1 | -161.0*
O=C(c1cc(-c2ccc(O)cc2)on1)N1CCCCCC1 | -94.4*
O=C(Nc1ncccc1Cl)C1COc2ccccc2O1 (stereo not drawn) | -106.9*
CN(N=Nc1cccc([N+](=O)[O-])c1)c1cccc([N+](=O)[O-])c1 | -82.4*
ONC(=Nc1ccc(Cl)cc1)c1ccc(Cl)cc1 | -99.8*
Clc1ccc(N2CCN(/N=C/c3cccnc3)CC2)cc1 | -66.9*
O=C(CSc1ccc(-c2ccccc2)nn1)N1CCCCC1 | -154.9*
O=C(NN=C1CCCCCC1)c1ccc(Br)o1 | -81.8*
Cc1cc(C)nc(NC(=O)/C=C/c2cccs2)c1 | -155.3*
OCCOCCNc1ncnc2c1cnn2-c1ccc(Cl)cc1 | -92.9*
Cn1c(=N)n(CC(=O)c2ccc(Cl)c(Cl)c2)c2ccccc21 | 80.8
Cc1csc(NC(=O)CCCc2cccs2)n1 | -77.1*
CCOC(=O)/C(C#N)=C/c1cc2ccccc2nc1Cl | -79.7*
SMILES | aSyn UTR act
CN1CCSc2ccc(C(=O)Nc3cc(F)ccc3F)cc21 | -98.2*
C1CCC(c2nn3c(-c4n[nH]c5c4CCC5)nnc3s2)CC1 | 56.2
O=C(Nc1cc2c(cc1Br)OCCCO2)c1ccccc1 | -104.4*
Cc1nn(-c2ccc(N3CCCCC3)nn2)c(C)c1CCC(=O)Nc1cc(F)ccc1F | -65.3*
Cc1ccccc1NC(=O)c1ccc(CSc2ncccn2)cc1 | -82.5*
CCN1CCc2c(sc(NC(=O)C3COc4ccccc4O3)c2C(N)=O)C1 (stereo not drawn) | -96.2*
O=c1c2ccccc2cnn1-c1nc2ccccc2[nH]1 | 97.8
O=C(Nc1ccc2c(c1)OCCO2)c1cccc(C(=O)Nc2ccc3c(c2)OCCO3)c1 | -148.2*
CCOC(=O)C(=CNc1ccc2c(c1)CCN2C(C)=O)C(=O)OCC | -78.4*
O=C(Nc1ccc(-c2nc3ncccc3o2)cc1)c1ccco1 | -162.6*
Cc1ccnc(NC(=O)c2ccccc2NC(=O)c2ccc(Cl)cc2Cl)c1 | 69.3
Cc1ccc(C(=O)NCC(=O)Nc2cc(C)ccn2)cc1 | -65.8*
O=C1NC(=Nc2ccccc2)S/C1=C\c1cccn1-c1ccccc1 | -388.2*
O=C(CSCC(=O)N1CCOCC1)Nc1nc(-c2ccc3c(c2)OCO3)cs1 | -131.1*
CC(=O)c1cccc(NC(=O)C(=O)Nc2cccc3ccccc23)c1 | -195.4*
COc1ccc2oc(=O)c(C(=O)NC3CCCCCC3)cc2c1 | -173.6*
C=CCn1c(N/N=C/c2ccc(O)cc2)nc2ccccc2c1=O | -134.5*
COCC(=O)N/N=C\c1ccccc1OC/C=C/c1ccccc1 | -94.8*
COc1cc(NC(C)=O)ccc1NC(=O)c1cc2ccccc2o1 | -82.9*
O=C(/C=C/c1ccoc1)c1ccccc1O | -76.4*
O=S(=O)(Nc1ccc(-c2nc3cccnc3s2)cc1)c1cccs1 | -89.3*
Clc1ccc(OCc2noc(-c3ccsc3)n2)c(Cl)c1 | -170.2*
CCc1ccc(NC(=O)c2noc3c2CCCCC3)cc1 | -182.4*
CCOc1ccc(NC(=O)c2cccs2)c([N+](=O)[O-])c1 | -219.1*
O=C1CCN(Cc2ccccc2)CCN1CCSc1ccccc1 | -77.9*
SMILES | aSyn UTR act
CCCCOc1ncnc2c1[nH]c1ccc(OC)cc12 | -213.9*
COC(=O)c1ccc(-c2ccc(/C=N/NC(=O)CC3(C)OCCCO3)o2)cc1 | -66.6*
CCc1ccc(C(=O)NC(=S)Nc2ccc3c(c2)OCCO3)cc1 | -128.2*
CC(=O)Nc1ccc(Nc2ncnc3c2cnn3-c2cccc(C)c2)cc1 | -158.8*
CCCNc1c(F)c(F)c2c(C)c3ccccc3nc2c1F | -80.2*
Cc1ccc2[nH]c(SCC(=O)N3CCOCC3)nc2c1C | -110.4*
COc1ccc2[nH]c(-c3cccc(F)c3)cc(=O)c2c1 | 62.6
CCN(CC)c1ccc(/C=N/Nc2nc3ccccc3[nH]2)c(O)c1 | 84.5
S=C(Nc1ccc(Cl)cc1)NC1CCCCC1 | -73.3*
O=C(CSc1ccc(-c2cccs2)nn1)N1CCCCCC1 | -71.5*
Cc1csc(SCC(=O)c2c(N)n(C)c(=O)n(C)c2=O)n1 | -118.0*
CCC1(C)Cc2c(sc(NC(=S)NC(=O)c3ccccc3)c2C#N)CO1 (stereo not drawn) | -145.5*
COC(=O)/C(=C/c1ccc2c(c1)c1ccccc1n2C)NC(=O)c1ccccc1 | -67.9*
O=C(NCC1CCCCC1)c1ccc(F)cc1Cl | -124.5*
CCOc1ccc(-c2cc(CCCC(=O)Nc3cccc(OC)c3)no2)cc1 | 67.5
Cc1cc(N/N=C/c2ccc3c(c2)OCO3)nc2ccccc12 | -180.0*
Cc1ccc(N=C2NC(=O)/C(=C\c3ccco3)S2)cc1 | -73.6*
O=C(Nc1ccn(-c2ccccc2)n1)c1ccc(Cl)cc1 | -135.8*
Cc1cccc(-n2ncc3c(N(C)Cc4ccccc4)ncnc32)c1 | -169.4*
O=C(Nc1ccc2oc(-c3ccccc3F)nc2c1)c1cncc(Br)c1 | -65.0*
CCC(=O)Nc1cccc(-c2csc(-c3ccccc3)n2)c1 | -121.3*
CCOc1ccc2nc(NC(=O)C3=NNC(=O)CC3)sc2c1 | -73.5*
O=C(CSc1cccc[n+]1[O-])c1cc(Cl)ccc1Cl | -87.4*
COC(=O)c1ccc(/C=C/c2nc3ccccc3c(=O)[nH]2)cc1 | -136.4*
CC(=O)Nc1ccccc1/C=C/c1ccc2c(C)ccc(O)c2n1 | -64.3*
SMILES | aSyn UTR act
CCOc1ccc(N/C=C\C(=O)c2ccc3c(c2)OCO3)cc1 | -89.3*
Cc1ccc(N/N=C(\C#N)C(=N)N2CCCCCC2)cc1 | -113.4*
Nc1ccc(C(=O)N/N=C/c2cn(Cc3ccc(F)cc3)c3ccccc23)cc1 | 64.3
CN1C(=O)NC(c2cccc(O)c2)C(C(=O)c2cccs2)C1(O)C(F)(F)F (stereo not drawn) | -138.8*
O=C(Nc1cccc(Cl)c1)N1CCN(Cc2ccccc2)CC1 | -158.8*
O=C(Nc1ccccc1)c1ccc(NCC2CCCO2)c([N+](=O)[O-])c1 (stereo not drawn) | -125.2*
Cc1ccc(-c2csc(N=C(N)N)n2)cc1 | -116.1*
CCCOc1ccc(/C=N/Nc2ccc(C(=O)O)cc2)c(OCCC)c1 | -109.0*
Cc1ccc(-c2csc(-c3c[nH]c4ccccc34)n2)c(C)c1 | -92.2*
Nc1c(C(=O)c2ccccc2)oc2ccc([N+](=O)[O-])cc12 | -110.5*
COCCn1c(C)cc(C(=O)COC(=O)c2cccc(O)c2)c1C | 67.4
O=c1cc(-c2ccc(O)cc2)oc2cc(O)cc(O)c12 | -269.3*
O=C(OCc1ccccn1)c1ccc(COc2ccc3ccccc3c2)o1 | -104.2*

Compound activity from PubChem.
